SNCA expr inh: Primary qHTS assay for inhibitors of alpha-synuclein gene (SNCA) expression; HEK-293 SNCA-luciferase knock-in, luminescence, 24 h; Potency, µM (doses to about 57.2 µM), actives largely listed as inhibitors; hit rate 0.17% among 140,000; further: nearly all actives have a fitted effect of over 45% in size
3T3 cytotox: Cytotoxic Profiling in NIH 3T3 Cell Line of Diverse Libraries Using Quantitative High-Throughput Screening; NIH 3T3 viability, CellTiter-Glo ATP luminescence, 48-72 h; Potency, µM (series often up to 96.7 µM), usual class: inhibitors; hit rate 4.3% among 94,000; further: nearly all actives have a fitted effect of over 55% in size
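Mouse fibroblast NIH 3T3 cells, 400 per well, received compound via pintool and were incubated for 48 or 72 hr prior to CellTiter-Glo ATP luminescence measurement.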
NPR1 antag: Natriuretic polypeptide receptor (hNpr1) antagonism - Primary qHTS | HEK293 hNpr1 GloSensor cGMP, ANP-stimulated luminescence | hit rate 1.6% among 76,000 | Potency, µM (series often up to 46.3 µM), hits mostly inhibitors | AID 1347048, 2019 | Atrial natriuretic peptide receptor 1 (Homo sapiens), P16066; calls by dose curve; further: nearly all actives have a fitted effect of over 60% in size
Target sequence (P16066 whole entry, looked up): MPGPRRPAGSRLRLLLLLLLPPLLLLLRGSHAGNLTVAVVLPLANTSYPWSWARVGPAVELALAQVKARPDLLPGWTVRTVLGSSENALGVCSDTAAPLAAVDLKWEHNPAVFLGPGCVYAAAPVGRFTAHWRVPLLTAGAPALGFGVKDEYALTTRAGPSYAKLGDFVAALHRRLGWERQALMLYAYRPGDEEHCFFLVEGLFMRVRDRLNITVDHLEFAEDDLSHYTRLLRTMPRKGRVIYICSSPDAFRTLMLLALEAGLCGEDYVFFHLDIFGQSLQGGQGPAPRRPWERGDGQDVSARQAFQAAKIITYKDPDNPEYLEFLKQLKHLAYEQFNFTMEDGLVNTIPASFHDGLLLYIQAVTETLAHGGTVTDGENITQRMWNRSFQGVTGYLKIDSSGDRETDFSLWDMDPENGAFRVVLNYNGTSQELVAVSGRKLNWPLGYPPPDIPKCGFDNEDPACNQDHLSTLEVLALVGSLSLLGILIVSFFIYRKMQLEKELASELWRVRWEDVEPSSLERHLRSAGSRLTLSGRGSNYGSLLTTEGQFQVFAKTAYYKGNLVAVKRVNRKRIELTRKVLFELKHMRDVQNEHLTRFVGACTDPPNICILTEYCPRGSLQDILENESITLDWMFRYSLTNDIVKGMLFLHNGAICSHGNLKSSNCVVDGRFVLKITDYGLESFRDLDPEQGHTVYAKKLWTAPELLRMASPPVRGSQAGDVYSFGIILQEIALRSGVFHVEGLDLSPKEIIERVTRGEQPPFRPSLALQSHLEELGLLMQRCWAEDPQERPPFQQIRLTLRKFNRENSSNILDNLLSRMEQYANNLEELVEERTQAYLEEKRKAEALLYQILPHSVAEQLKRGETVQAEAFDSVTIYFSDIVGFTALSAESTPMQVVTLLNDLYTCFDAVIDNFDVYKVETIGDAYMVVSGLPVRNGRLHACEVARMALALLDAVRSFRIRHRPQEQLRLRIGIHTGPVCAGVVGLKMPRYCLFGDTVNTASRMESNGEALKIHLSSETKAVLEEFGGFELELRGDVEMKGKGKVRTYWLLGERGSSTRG
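Compound pre-incubated 30 min at room temperature on GloSensor-loaded HEK293 cells stably carrying hNpr1 and the pGS-40F cGMP biosensor. Stimulation uses hNppA at 0.1 nM final; luminescence is taken at baseline and 20 min post-agonist.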
Luciferase inh: Firefly luciferase inhibition profiling of diverse chemical library using quantitative high-throughput screening; Luciferin 4-monooxygenase (Photinus pyralis), P08659; purified P. pyralis luciferase, luminescence, biochemical; Potency, µM (titrated, usually from 115 µM), usual class: inhibitors; hit rate 2.5% among 76,000; AID 1347043, 2019; further: nearly all actives have a fitted effect of over 65% in size
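FLuc 10nM, D-luciferin 10uM, ATP 10uM, Mg acetate 10mM, Tris acetate pH 7.5, Tween/BSA; cpd qHTS; enzyme added last; CCD luminescence.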
HEK cytotox: Cytotoxic Profiling in HEK 293 Cell Line of Diverse Libraries Using Quantitative High-Throughput Screening. HEK 293 viability, ATP luminescence (CellTiter-Glo), 48-72 h. Potency, µM (doses to about 115 µM), usual class: inhibitors. hit rate 6.6% among 94,000; further: nearly all actives have a fitted effect of over 60% in size
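HEK 293 cells at 250 cells/well were exposed to compounds by pintool transfer for 48 or 72 hr at 37 degree Celsius, 5% CO2. Viability was read as ATP-coupled luminescence with CellTiter-Glo after 10 min at room temperature.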
HEK293 viab: GF-AFC viability counterscreen for inhibitors of alpha-synuclein gene (SNCA) expression; HEK-293-SNCA-luc viability, GF-AFC fluorescence, 24 h; hit rate 0.12% among 150,000; Potency, µM (highest dose often 57.1 µM), most hits filed as cytotoxic; further: nearly all actives have a fitted effect of over 30% in size
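HEK-293-SNCA-luc cells (1500/well) plated 24 h, then exposed 24 h to a dilution series; GF-AFC added 30 min at 37C, fluorescence 405/540 nm; normalised to medium-only and DMSO wells, Hill fit.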
Hits are given with their value; - = inactive; ? = inconclusive; . = no result shown; ! = a repeat was not active; [ ] = another dose, or the depositor's remark. The list is not random: actives were taken first. Their share in the collection is about 7.4%. Unless noted, the call rests on the fitted dose curve; in most records, active means well fitted curve in the direction sought with a large enough effect; inconclusive means small, poorly fitted or top-dose-only effect, or another doubt; inactive means no such curve, though single readings can be large; an effect the other way counts as inactive or inconclusive.

SMILES	SNCA expr inh	3T3 cytotox	NPR1 antag	Luciferase inh	HEK cytotox	HEK293 viab
O=C(Nc1ccc2c(N3CCOCC3)ncnc2c1)c1cccc(Cl)c1	-	7.08µM	-	-	?	-
COc1ccc(F)cc1-c1ccc(CN2CCC(NC(=O)c3ccc(C)cc3)C2)cc1 (stereo unspecified)	.	40µM	.	.	28µM	.
CC1=C[C@@H](CNC2CCN(C)CC2)[C@H](C(C)C)C[C@H]1Cc1nc2ccc(F)cc2[nH]1	-	?	-	-	71µM	-
C[C@H]1[C@@H]2[C@@H](O)C([C@H](C)C(=O)NCc3ccc(F)cc3)CC[C@@]2(C)CC[C@@H]1NC(=O)c1ccccc1 (stereo partly specified)	-	?	-	-	40µM	-
CC1(C)[C@H](Cc2cc(CN3CCCCC3)on2)C[C@@H]1NC(=O)c1ccccc1	?	?	-	-	?	-
CC(=O)Nc1ccc(CN2CCC3(CC2)CC(c2cccc(C(F)(F)F)c2)=NO3)cc1	?	35µM	-	-	40µM	-
CCS(=O)(=O)c1ccc2oc([C@H]3CCN(Cc4ccc(OC)cc4)C3)nc2c1	-	?	?	-	63µM	-
CCOC(=O)C1CCCN(C(=O)c2ccc3oc(-c4ccncc4)nc3c2)C1 (stereo unspecified)	-	?	.	.	?	-
Cc1ncc(CN2CCCC2C(=O)Nc2ccc(-c3cccc(F)c3)cc2)[nH]1 (stereo unspecified)	-	?	-	-	?	-
Cn1nc(-c2ccncc2)cc1NC(=O)c1cccc(Br)c1	-	?	.	.	?	-
c1ccc(OCC2CN(Cc3ccncc3)CC23CN(c2ccccc2)C3)cc1 (stereo unspecified)	-	89.1µM	-	-	?	-
CCOCCOC1CCN(C(=O)c2cccc(F)c2)CC1	?	-	-	-	-	-[12.5 µM]
CC(c1cccs1)N(C)C(=O)c1cccc(Cl)c1 (stereo unspecified)	-	-	-	-	100µM	-
Cc1noc(C)c1-c1cc2c(cc(C)n2C)c(-c2ccc(CO)cc2)n1	-	32µM	-	-	?	-
CC1=C[C@@H](CN2CCC(C(N)=O)CC2)[C@H](C(C)C)C[C@H]1Cc1nnc(-c2ccc(N(C)C)cc2)o1	-	35µM	-	-	40µM	-
COc1ccccc1-c1ccc2ncc(Nc3ccc4c(c3)OCO4)n2n1	-	?	-	-	?	-
Cn1c2c(c3ccccc31)CN(C(=O)NC1CCCCC1)CC2	-	32µM	-	-	45µM	-
O=C(NC1CCCN(c2cc(-c3ccc(F)cc3)[nH]n2)C1)c1cc(F)ccc1F (stereo unspecified)	-	?	-	-	45µM	-
Cn1nc(-c2ccncc2)cc1NC(=O)c1ccc(Cl)cc1	-	?	.	.	?	-
CC(C)c1ccc(C(=O)NCc2ccnc3[nH]ccc23)cc1	-	?	-	25µM	?	-
Cn1ncc2c(C(=O)NCc3cccnc3)cc(-c3cccc(F)c3)nc21	.	?	.	.	79.4µM	.
Cc1ccc(CN2CCC3(CC2)CC(c2cccnc2)=NO3)cc1	-	?	-	-	79µM!	-
COc1cccc(CNC(=O)c2nc3sccn3c2-c2ccccc2)c1	-	?	.	.	?	-
COc1ccc(C2Cn3cnc(C(=O)N4CCC(C(=O)NCc5ccccc5)CC4)c3CO2)cc1 (stereo unspecified)	-	-	-	-	-	-
Fc1cccc(-c2cnc(Nc3cnccn3)c3c2CCO3)c1	-	?	-	?	100µM	-
SMILES	SNCA expr inh	3T3 cytotox	NPR1 antag	Luciferase inh	HEK cytotox	HEK293 viab
Cn1ccc2c(C(=O)NCc3cccnc3)nc(-c3ccc(CO)cc3)cc21	-	45µM	-	-	-	-
CC/C(C)=C/C(=O)OC1C(OC2(C)CCC3C(C4C(C)CCC42)C3(C)C)OC(C)C(O)C1O (stereo unspecified)	.	.	.	.	.	-
Cc1ccc(NC(=O)N2CCC3(CC2)C(=O)N(CC(=O)N2CCCC2)CN3c2ccccc2)cc1	-	?	-	8.9µM	?	-
O=C(c1ccccc1)N1CCCN(c2ccc3nnc(C4CC4)n3n2)CC1	.	-	.	.	-	.
COC(=O)c1ccc2nc(C[C@@H]3C[C@@H](C(C)C)[C@H](CNCc4ccc(OC)cc4O)C=C3C)[nH]c2c1	-	25µM	-	-	20µM	?
O=C1c2c(nc(CNc3ccccc3Cl)n2Cc2ccccc2)NCCN1CC1CC1	?	89µM	-	-	100µM	-
N#Cc1cccnc1-c1ccc(C(=O)N2CCC(NC(=O)c3ccncc3)CC2)cc1	-	-	.	.	-	-[12.5 µM]
OCC1(Cc2cccc(Cl)c2)CCCNC1 (stereo unspecified)	-	-	-	-	-	-
CC1=C[C@@H](CN2CCC(C(N)=O)CC2)[C@H](C(C)C)C[C@H]1Cc1nnc(-c2ccc(C)cc2)o1	-	32µM	-	-	35µM	-
COCCOCc1nc(C2CCN(C(=O)Nc3ccccc3F)C2)no1 (stereo unspecified)	-	-	.	.	-	-
Cc1ccc(NC(=O)N2Cc3[nH]cnc3C[C@H]2c2nc(-c3ccc(Cl)cc3)no2)cc1	-	?	?	40µM	71µM	?
O=C(c1ccc(Cl)nc1)N1CCC(C(=O)N2CCC(c3nc4ccncc4[nH]3)C2)CC1 (stereo unspecified)	-	-	.	.	-	-
O=C(NCC(F)F)C1CCCCN1Cc1ccc(-c2ccsc2)cc1 (stereo unspecified)	-	?	.	.	40µM	-
Fc1ccc2nc([C@H]3CCN(Cc4ccc(F)c(F)c4)C3)[nH]c2c1	-	?	?	?	56.2µM	-
O=C(C1CCC1)N1CCC(OCc2ccccc2)C1 (stereo unspecified)	-	-	.	.	-	-
Cc1ccc(NC(=O)N2Cc3[nH]cnc3C[C@H]2c2nc(C(C)C)no2)cc1	-	-	-	?	-	-
Nc1c(S(=O)(=O)c2ccccc2)c2nc3ccccc3nc2n1-c1ccc(F)cc1	.	.	.	.	.	-

Assay outcomes (PubChem)
